PubChem BioAssay AID686978 (National Center for Advancing Translational Sciences (NCATS), 2013)
In all, about 420,000 compounds went through this assay and about 64,000 (15%) were called active. Not shown: some 27% with an inconclusive outcome. Calls follow the shape of the dose curve; as a rule, active = well fitted inhibition curve with a large enough effect; inconclusive = small, poorly fitted or top-dose-only effect; inactive = flat fitted curve, though single readings scatter. These entries were drawn from the full list.

Assay: qHTS for Inhibitors of human tyrosyl-DNA phosphodiesterase 1 (TDP1): qHTS in cells in absence of CPT; also: nearly all actives have a fitted effect of over 55% in size
Details: DT40 Tdp1-/- hTDP1 cells, no CPT, ATP luminescence, 48 h; activity change, negative = growth inhibition: at 46.2 µM (top of the series)
Method in brief: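 A cellular qHTS used chicken DT40 cells lacking endogenous Tdp1 but carrying stably transfected human TDP1. Compounds were applied without camptothecin, and cell growth kinetics were judged by ATP-dependent luminescence after ≥48 hr.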
% is scaled to controls: 0 for no effect and ±100 for the full control effect; potency is read from the fitted curve at half-maximal effect.

| Structure (SMILES) | activity change, negative = growth inhibition | Potency |
| --- | --- | --- |
| S=c1[nH]nc(-c2cc(-c3ccsc3)n[nH]2)n1-c1ccccc1 | -20.4% (inactive) | – |
| CN1CCN(NC(=O)Nc2ccc(Br)cc2)CC1 | 8.78% (inactive) | – |
| COc1ccc(NC(=O)C2CCCN(S(=O)(=O)c3c(C)[nH]c(=O)[nH]c3=O)C2)c(OC)c1 (configuration not stated) | 14.1% (inactive) | – |
| Cc1cccn2c(CN(C)C3CCCc4ccccc43)c(C(=O)N3CCOCC3)nc12 (configuration not stated) | – | 18.4 µM (active) |
| CCc1ccc(C(=O)NN=C2CCCCCC2)s1 | 5.13% (inactive) | – |
| O=C1C(=O)N(CCCN2CCOCC2)C(c2ccc([N+](=O)[O-])cc2)/C1=C(\O)c1ccc2c(c1)OCCO2 (configuration not stated) | 4.62% (inactive) | – |
| CCN(CC)C(=O)C(=O)c1cn(CC(=O)NCc2ccc3c(c2)OCO3)c2ccccc12 | -6.26% (inactive) | – |
| Cn1c(C(=O)NCCN2CCc3ccccc3C2)cc2c(=O)[nH]c3ccccc3c21 | – | 16.4 µM (active) |
| CCOC(=O)C1(Cc2cccc(OC)c2)CCCN(S(=O)(=O)c2cccnc2)C1 (configuration not stated) | -9.7% (inactive) | – |
| CC(=O)NC1=NN(C(C)=O)C(C)(c2ccc(Cl)s2)S1 (configuration not stated) | – | 5.17 µM (active) |
| COc1ccc(NC(=O)c2c(SC)nsc2SC)cc1 | -15.8% (inactive) | – |
| CC(=O)N1CCN(c2cccc(C)c2C)CC1 | -2.67% (inactive) | – |
| CC(=O)c1nn(-c2ccc(OC(F)(F)F)cc2)nc1Nc1ccccc1 | -20.1% (inactive) | – |
| Cc1ccc(N(Cc2ccc(C(=O)Nc3ccccc3C(=O)NCc3ccco3)cc2)S(C)(=O)=O)cc1C | – | 18.4 µM (active) |
| COc1ccc(S(=O)(=O)N2CCOC2CNC(=O)C(=O)NCc2ccncc2)cc1OC (configuration not stated) | -2.25% (inactive) | – |
| COc1ccc(CNC(=O)C2CCN(S(C)(=O)=O)CC2)cc1 | 0.741% (inactive) | – |
| O=C(CNC(=O)c1cc2c(s1)CCC2)Nc1ccccc1Br | -25.6% (inactive) | – |
| CCN1C(=O)[C@H]2[C@@H](c3ccc(C(F)(F)F)cc3)N[C@]3(CCCN(Cc4ccc(Br)cc4)C3=O)[C@H]2C1=O | – | 9.2 µM (active) |
| CCC(CC)C(=O)Nc1ccc(S(=O)(=O)Nc2nccs2)cc1 | -15.6% (inactive) | – |
| COc1cc(C(=O)NCC(c2ccco2)N2CCCC2)ccc1OCc1ccccc1 (configuration not stated) | -17.8% (inactive) | – |
| CC(=O)Nc1cccc(-c2nc3ccccc3s2)c1C | -5.62% (inactive) | – |
| O=C(CCN1C(=O)c2ccccc2C1=O)Nc1ccncc1 | -9.9% (inactive) | – |
| COC(=O)CNC(=O)c1ccccc1F | -46.9% (inactive) | – |

| Structure (SMILES) | activity change, negative = growth inhibition | Potency |
| --- | --- | --- |
| CC(=O)Nc1ccc(NC(=O)CSc2nnc(C3CC3)n2-c2ccccc2)cc1 | -15.9% (inactive) | – |
| CC1CCN(CC(=O)Nc2nccs2)CC1 | -8.17% (inactive) | – |
| CC(C)S(=O)(=O)c1csc(NC(=O)Nc2ccc(Cl)cc2)c1Cl | – | 16.4 µM (active) |
| CCn1cc(C(=O)N(C)Cc2ccccc2)c(=O)c2cc(S(=O)(=O)N3CCCCCC3)ccc21 | -3.43% (inactive) | – |
| COc1cc(OC)c(NC(=O)c2c3c(nn2C)-c2ccccc2SC3)cc1Cl | – | 16.4 µM (active) |
| COCCCNC(=O)/C(C#N)=C/c1c(N2CCCCCC2)nc2ccccn2c1=O | -24.2% (inactive) | – |
| CCc1ccccc1NC(=S)N(CCN1CCCCCC1)Cc1ccco1 | -1.1% (inactive) | – |
| CCOC(=O)c1sc(=NC(=O)/C=C/c2cccs2)n(C)c1C | -22.9% (inactive) | – |
| COc1ccccc1/C=C/C=N/NC(=O)CN1CCN(Cc2ccccc2)CC1 | -25.1% (inactive) | – |
| COc1ncc2nc(-c3ccc(Cl)cc3)c(=O)n(C)c2n1 | 1.53% (inactive) | – |
| CCCc1cc(=O)[nH]c(SCC(=O)c2c(N)n(CC(C)C)c(=O)n(C)c2=O)n1 | -20.6% (inactive) | – |
| Cc1ccc(NC(=O)CN(C)C(=O)c2ccc(Cl)c(S(=O)(=O)NCc3ccco3)c2)cc1 | 11.9% (inactive) | – |
| O=C(CSc1cccc[n+]1[O-])c1ccc(-c2ccccc2)cc1 | – | 0.82 µM (active) |
| CCOc1ccc(CCN2C(=O)c3cccnc3C2=O)cc1OCC | -19.1% (inactive) | – |
| NS(=O)(=O)c1cccc(NC(=O)COC(=O)/C=C/c2ccco2)c1 | -3.67% (inactive) | – |
| O=C(NC1CCCCC1)c1ccc(CNc2c(N3CCOCC3)c(=O)c2=O)cc1 | -6.18% (inactive) | – |
| Cc1cc(C)c2c(c1)c(C)cc1nnc(SCC(=O)NCc3ccco3)n12 | -3.12% (inactive) | – |
| CC(NC(=O)c1ccccc1)C(=O)Nc1ccccc1 (configuration not stated) | 0.972% (inactive) | – |
| COc1ccc(C(=O)COC(=O)Cn2cnc3c2c(=O)n(C)c(=O)n3C)c(OC)c1 | 5.14% (inactive) | – |
| O=C(Nc1ccccc1)N[C@H]1C[C@H](C(=O)O)Nc2cc(Cl)cc(Cl)c21 | -8.72% (inactive) | – |
| Cc1ccc([N+](=O)[O-])cc1S(=O)(=O)N1CCCN(C)CC1 | -1.86% (inactive) | – |
| Cc1nc2ccccc2n1CC(O)c1ccccc1 (configuration not stated) | -19.5% (inactive) | – |
| N#Cc1c(-c2cccs2)nc(SCC(=O)c2ccc(Br)cc2)[nH]c1=O | -1.86% (inactive) | – |

| Structure (SMILES) | activity change, negative = growth inhibition | Potency |
| --- | --- | --- |
| COc1cccc(CC(=O)Nc2nc(-c3ccc(OC)c(OC)c3)cs2)c1 | – | 18.4 µM (active) |
| OCCc1ccc(NCCc2ccco2)cc1 | -7.84% (inactive) | – |
| C[C@H](CO)N1C[C@H](C)[C@@H](CN(C)Cc2ccc3c(c2)OCO3)OCc2cnnn2CCCC1=O | -4.82% (inactive) | – |
| COc1cc(NC(=O)c2cncc(-c3ccc(C#N)cc3)c2)cc(C(=O)Nc2cccc(C(F)(F)F)c2)c1 | – | 10.3 µM (active) |
| COc1ccc(Nc2ncnc3ccc(Br)cc23)c(OC)c1 | -19.2% (inactive) | – |
| Cc1sc2ncnc(N3CCC(C(=O)Nc4nc5ccc(Cl)cc5s4)CC3)c2c1C | – | 7.31 µM (active) |
| COc1cc(/C=N/NC(=O)CNC(=O)c2ccncc2)ccc1OC(C)=O | 5.66% (inactive) | – |
| Cc1ccc(S(=O)(=O)N2CCCCC2)cc1C(=O)N1CCN(CCO)CC1 | 17.8% (inactive) | – |
| C/C(=C(\C#N)C(=O)NCCCN1CCOCC1)N(C)C | -3.07% (inactive) | – |
| C=CCC[C@@H](Cc1ccc(F)cc1)C(=O)OC[C@H](Cc1c[nH]c2ccccc12)NC(=O)[C@@H](CC=C)CC(=O)N(CCO)Cc1ccccc1 | – | 16.4 µM (active) |
| O=C(NCc1ccccn1)c1c(O)c2c([nH]c1=O)CCCC2 | -7.3% (inactive) | – |
| Cc1nn(CC(=O)N2CCN(c3cccc(C(F)(F)F)c3)CC2)c(=O)c2cc3sccc3n12 | -19.1% (inactive) | – |
| C=C1c2cc(CC)ccc2NC(=O)N1c1ccc(C)cc1 | -12.5% (inactive) | – |
| O=C(CSc1ncccn1)N1CCCC1 | -10.3% (inactive) | – |
| CCN(c1ccccc1)S(=O)(=O)c1ccc(NC(=O)C(C)(C)C)cc1 | -11.1% (inactive) | – |
| CCOC(=O)c1c(NC(=O)c2ccc(S(=O)(=O)N(C)CC3CCCO3)cc2)sc2c1CC(C)(C)NC2(C)C (configuration not stated) | -27.4% (inactive) | – |
| CCCc1c(C(=O)N/N=C(\C)CCc2ccc(OC)cc2)nnn1-c1nonc1N | 15.5% (inactive) | – |
| O=[N+]([O-])c1cccc(C2=NCCS2)c1 | -20% (inactive) | – |
| Cc1cc(C)cc(OCC(=O)Nc2c(C(=O)c3ccccc3)oc3ccccc23)c1 | 3.8% (inactive) | – |
| Cc1cc(C)c2c(=O)[nH]c(SCC(=O)Nc3ccc(Br)cc3)nc2n1 | -37.2% (inactive) | – |
| O=C1c2cccc3c([N+](=O)[O-])ccc(c23)C(=O)N1CC1CCCO1 (configuration not stated) | – | 5.8 µM (active) |
